What all share (assay): NCI-60 one-dose screen, 48 h (100 = growth as untreated, 0 = no growth, -100 = all killed)
One assay has as its system HT29 colon. Conditions: 10 µM unless noted.
The test system of another assay is SNB-75 CNS. Conditions: 10 µM.
In another assay the test system is SNB-19 CNS. To be noted: 10 µM unless noted.
Another assay concerns U251 CNS. Conditions: 10 µM unless noted.
A further assay has as its system PC-3 prostate. To be noted: 10 µM unless noted.
Another assay has as its system SK-MEL-5 melanoma. Conditions: 10 µM unless noted.
The test system of a further assay is UACC-62 melanoma. To be noted: 10 µM unless noted.
Another assay deals with LOX IMVI melanoma. To be noted: 10 µM unless noted.
Another assay concerns SK-MEL-28 melanoma. Conditions: 10 µM unless noted.
The next assay deals with HCT-15 colon. Conditions: 10 µM unless noted.

SMILES strings stand for the structures. About 83,000 compounds went through this panel and 20% of them were active in at least one assay; those are over-represented in the sample as a whole.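 Single-concentration screen, 48 h exposure, 96-well plates. Endpoint: percent growth. Below 10 = active.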 Values without a mark were called inactive. The source made the active and inactive calls.

Turning to `COc1ccc(-c2c(N)n[nH]c2-c2cc(OC)c3c(c2)OCCO3)cc1`, the growth in the assay on HT29 colon was 29.7%; with SNB-75 CNS, 57.4%; in the assay on SNB-19 CNS, 84.9%; with U251 CNS it was 77.6%; with PC-3 prostate it was 66.9%; with SK-MEL-5 melanoma it was 69.8%. The growth was 71% in the assay on UACC-62 melanoma, 69.8% in the assay with LOX IMVI melanoma and 80.7% in the assay with SK-MEL-28 melanoma.
On to `COc1ccc(C(=O)NC(=O)Nc2cc3c(cc2F)/C(=C/c2[nH]c(C)c(CCC(=O)O)c2C)C(=O)N3)c(F)c1`, for which the growth with HCT-15 colon is 28%; in the assay with U251 CNS, 9.72% (active); in the assay on PC-3 prostate, 22.6%; in the assay on SK-MEL-5 melanoma it was 59.6%; in the assay with UACC-62 melanoma it was 31.3%; with LOX IMVI melanoma, 38.5%. In addition, the growth in the assay on SK-MEL-28 melanoma was 44.4%.
With `COc1ccc2[nH]c(C(=O)OCc3ccc4c(Cl)cc(Cl)c(O)c4n3)cc2c1`, the growth in the assay on HT29 colon is -80.3% (active); in the assay with SNB-75 CNS it was -32.4% (active); with SNB-19 CNS it was 53.2%; in the assay on U251 CNS, 7.6% (active); with PC-3 prostate it was -55.5% (active); with SK-MEL-5 melanoma it was -30.5% (active). The results for the growth in the assay on UACC-62 melanoma and in the assay with LOX IMVI melanoma were -89.4% (active) and -93.1% (active), respectively.
In the case of `C=C(C)[C@@H]1CC[C@]2(C(=O)N3CCNCC3)CC[C@]3(C)[C@H](CC[C@@H]4[C@@]5(C)C/C(=C/c6ccncc6)C(=O)C(C)(C)[C@@H]5CC[C@]43C)[C@@H]12`, the growth with HT29 colon is 109%; in the assay with SNB-75 CNS, 96.4%; with SNB-19 CNS, 99.5%; with U251 CNS it was 101%; with PC-3 prostate, 94.4%; with SK-MEL-5 melanoma, 99.6%. In addition, the growth in the assay with UACC-62 melanoma was 103%; in the assay with LOX IMVI melanoma it was 97.2%.
Regarding `Fc1ccccc1-c1nc(-c2nc3cc(Cl)c(Cl)cc3[nH]2)c2ccccn12`, the growth in the assay on HT29 colon was 70.8%; with SNB-75 CNS, 38.1%; with SNB-19 CNS it was 93.1%; with U251 CNS, 95%; in the assay on PC-3 prostate it was 62.2%; with UACC-62 melanoma, 83.1%. Moreover, the figures for the growth in the assay with LOX IMVI melanoma and with SK-MEL-28 melanoma were 79.9% and 83.9%, respectively.
As for `CC1=NC2=CC=CC3=NC(C(Cl)(Cl)Cl)=NC(=N1)N23`, the growth with HT29 colon was 60%; in the assay on SNB-75 CNS it was 56.2%; with SNB-19 CNS, 84.5%; in the assay on U251 CNS, 74.3%; with PC-3 prostate, 86.3%; in the assay on SK-MEL-5 melanoma, 88.4%. Also, the growth with UACC-62 melanoma is 69.5%; with LOX IMVI melanoma it was 80.6%; with SK-MEL-28 melanoma it was 86.1%.
In the case of `O=C1C2(c3ccccc3)C(c3ccccc3)=C(c3ccccc3)C1(c1ccccc1)C1CC=CC12` (stereo not drawn), the growth in the assay on HT29 colon is 81.8%; with SNB-75 CNS, 83.4%; with SNB-19 CNS, 85.5%; with U251 CNS it was 89.4%; in the assay with PC-3 prostate, 48.8%; in the assay with UACC-62 melanoma it was 78.3%. The results for the growth with LOX IMVI melanoma and in the assay on SK-MEL-28 melanoma were 85% and 108%, respectively.
In the case of `CCCCCCCC/C=C/CCCCCCCC1=NC(C)(C)CN1C(C)(C)CO`, the growth with HT29 colon is -57.8% (active); in the assay with SNB-75 CNS, 38.5%; in the assay on SNB-19 CNS, 57.9%; with U251 CNS, -68.1% (active); in the assay on PC-3 prostate, 44.9%; with SK-MEL-5 melanoma it was 4.8% (active). Moreover, the growth was -25.3% (active) in the assay with UACC-62 melanoma, -100% (active) with LOX IMVI melanoma and -63.9% (active) in the assay on SK-MEL-28 melanoma.
Turning to `COc1ccc(S(=O)(=O)n2ccc(-c3ccc4c(c3)CCC(C)(C)O4)n2)cc1OC`, the growth with HCT-15 colon is 71.9%; in the assay with SNB-19 CNS, 87.4%; in the assay with U251 CNS it was 79.5%; in the assay with PC-3 prostate, 69.5%; in the assay with UACC-62 melanoma it was 63.9%; in the assay with LOX IMVI melanoma, 76.7%. In addition, the growth in the assay on SK-MEL-28 melanoma is 91%.
For `COc1ccc(-c2cnnn2-c2nonc2-n2cccc2)cc1OC`, the growth in the assay with HT29 colon is 12.3%; in the assay with SNB-75 CNS, 51.3%; in the assay with SNB-19 CNS it was 84.2%; in the assay on U251 CNS, 56.8%; with PC-3 prostate it was 61.2%; in the assay with SK-MEL-5 melanoma it was 55.6%. The growth is 54.1% in the assay on UACC-62 melanoma, 44.2% in the assay on LOX IMVI melanoma and 67.8% in the assay with SK-MEL-28 melanoma.
Turning to `COC(=O)c1cc(=O)nc(N/N=C/c2ccco2)s1`, the growth in the assay with HT29 colon was 106%; in the assay on SNB-75 CNS, 96.2%; in the assay on SNB-19 CNS, 105%; with U251 CNS, 104%; in the assay on PC-3 prostate, 95.7%; with SK-MEL-5 melanoma, 99.6%. Also, the growth was 106% with UACC-62 melanoma, 101% in the assay on LOX IMVI melanoma and 104% in the assay with SK-MEL-28 melanoma.
Take `Clc1ccccc1-c1nc2ccccc2[nH]1`: the growth is 103% in the assay on HT29 colon; 84.1% with SNB-75 CNS; 90% in the assay on SNB-19 CNS; 94.4% with PC-3 prostate; 102% with SK-MEL-5 melanoma; 98.2% in the assay with UACC-62 melanoma. In addition, the growth in the assay with SK-MEL-28 melanoma is 113%.
With `CCN(CC)c1ccc(C(=N)c2ccc(N(CC)CC)cc2)cc1`, the growth in the assay with HT29 colon is -10.5% (active); in the assay with SNB-75 CNS, -34.3% (active); with SNB-19 CNS, 4.23% (active); in the assay on PC-3 prostate it was 3.06% (active); with SK-MEL-5 melanoma it was -100% (active); in the assay on UACC-62 melanoma, -64.6% (active). For the same compound, the growth with SK-MEL-28 melanoma was -39.9% (active).
On to `COc1cc(C2C3=C(COC3=O)Nc3cc4c(cc32)OCO4)cc2c1OCO2` (stereo not drawn), for which the growth in the assay on HCT-15 colon was 9.19% (active); in the assay with U251 CNS, 18.5%; in the assay with PC-3 prostate, 24%; in the assay with UACC-62 melanoma, 41.3%; in the assay with LOX IMVI melanoma, 16%; in the assay with SK-MEL-28 melanoma, 65.3%.
Consider `CC(C)(C)N1CCC1C(N)=O` (stereo not drawn), for which the growth in the assay with HT29 colon was 109%; in the assay with SNB-19 CNS, 99.4%; in the assay on PC-3 prostate, 95.3%; with SK-MEL-5 melanoma, 107%; in the assay with UACC-62 melanoma, 91.5%; with SK-MEL-28 melanoma, 114%.
Take `CN1CCN(Cc2ccc(NC(=O)c3nc4ccc5[nH]ncc5c4c4c3CCC4)cc2C(F)(F)F)CC1`: the growth in the assay with HT29 colon is -66% (active); in the assay on SNB-75 CNS, 96.3%; in the assay on SNB-19 CNS it was -76.7% (active); in the assay with U251 CNS, -93.7% (active); in the assay on PC-3 prostate, -64.8% (active); in the assay on SK-MEL-5 melanoma, 88.5%. The growth in the assay on UACC-62 melanoma was -61.7% (active); in the assay on LOX IMVI melanoma, -86.8% (active).
Regarding `Cc1cccc(/C=N/Nc2cc(C)c3cccc(C)c3n2)n1`, the growth in the assay with HT29 colon was 84.9%; in the assay on SNB-19 CNS, 92.7%; in the assay with U251 CNS, 78.6%; with PC-3 prostate it was 51.6%; with SK-MEL-5 melanoma it was 66.2%; with UACC-62 melanoma it was 87.1%. Also, the values for the growth in the assay with LOX IMVI melanoma and with SK-MEL-28 melanoma were 102% and 94.8%, respectively.

The values are drawn from PubChem BioAssay (NCI).
